Experimental findings from PubChem BioAssay (NCI) are described below.

About 83,000 compounds went through this panel and 20% of them were active in at least one assay; those are over-represented in the sample as a whole.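 Activity criterion: percent growth below 10, measured after cells in 96-well plates were exposed to a single compound concentration for 48 hours.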 Unmarked numbers belong to inactive results. The source made the active and inactive calls.

Some test systems named below: SK-MEL-2 melanoma; EKVX NSCLC; SN12C renal; UO-31 renal; TK-10 renal; CAKI-1 renal; A498 renal; CCRF-CEM leukemia; MOLT-4 leukemia; ACHN renal.
Test in all cases: NCI-60 one-dose screen, 48 h (100 = growth as untreated, 0 = no growth, -100 = all killed)
Holding throughout (details): 10 µM unless noted

Consider `COc1cc(Cn2cc3c(c2)-c2oncc2CC3)cc(OC)c1OC`, for which the growth was 23.7% in the assay with SK-MEL-2 melanoma; 40.6% with EKVX NSCLC; 30.2% in the assay on SN12C renal; 27.5% in the assay on UO-31 renal; 53.3% with TK-10 renal; 20.8% in the assay on CAKI-1 renal. Further, the growth in the assay on A498 renal was -1.56% (active); in the assay on CCRF-CEM leukemia, 17.3%; in the assay with MOLT-4 leukemia, 17.6%.

As for `CN(C)CCCC(C#N)c1ccccc1` (stereo not given), the growth is 109% in the assay on SK-MEL-2 melanoma; 118% in the assay with EKVX NSCLC; 101% with SN12C renal; 104% in the assay with UO-31 renal; 100% with TK-10 renal; 107% in the assay with A498 renal. Besides, the growth in the assay on CCRF-CEM leukemia was 105%; with MOLT-4 leukemia it was 91.6%.

Regarding `CNc1ccc(Br)c2c1C(=O)c1ccccc1C2=O`, the growth in the assay on SK-MEL-2 melanoma is 129%; with EKVX NSCLC, 115%; with SN12C renal, 102%; with UO-31 renal it was 86.1%; with ACHN renal it was 104%; in the assay with CAKI-1 renal it was 100%. Also, the growth in the assay with A498 renal is 93.3%; in the assay with CCRF-CEM leukemia it was 86.1%; with MOLT-4 leukemia, 94.7%.

With `Cn1cnc2c(N3CCN(C(=O)OCc4ccc5c(Cl)cc(Cl)c(O)c5n4)CC3)nc(Cl)nc21`, the growth with SK-MEL-2 melanoma is 81%; with EKVX NSCLC it was 66.9%; with SN12C renal it was 63%; in the assay with TK-10 renal it was 96%; in the assay with ACHN renal it was 48.4%; in the assay with CAKI-1 renal, 63.8%. The growth in the assay on A498 renal was 62.7%; in the assay with CCRF-CEM leukemia, 37.6%; with MOLT-4 leukemia, 59.5%.

As to `CCCN=C1NC(=O)/C(=C/c2nc(-c3ccc(OC)cc3)n3ccccc23)S1`, the growth with SK-MEL-2 melanoma is 95.2%; in the assay with EKVX NSCLC it was 115%; in the assay on SN12C renal it was 83.8%; in the assay on TK-10 renal it was 91.1%; in the assay on ACHN renal, 62.7%; in the assay with CAKI-1 renal, 123%. For the same compound, the growth in the assay with A498 renal is 103%; in the assay with CCRF-CEM leukemia, 84.9%; in the assay on MOLT-4 leukemia, 76.5%.

On to `O=C(CSc1nc2ccccc2[nH]1)Nc1ccc(-c2nc3ccccc3s2)c(Cl)c1`, for which the growth was 51.2% in the assay on SK-MEL-2 melanoma; 27.1% with EKVX NSCLC; 35.1% in the assay with SN12C renal; 8.16% (active) in the assay with UO-31 renal; 30.1% in the assay with TK-10 renal; 26.9% with CAKI-1 renal. Also, the figures for the growth in the assay on A498 renal and with MOLT-4 leukemia were 71.8% and 81.3%, respectively.

Turning to `C=C[C@@H]1C[C@@H]2Cc3cc(F)ccc3N1O2`, the growth with SK-MEL-2 melanoma was 117%; in the assay with EKVX NSCLC it was 110%; with SN12C renal it was 102%; with TK-10 renal, 107%; in the assay with ACHN renal it was 106%; in the assay with CAKI-1 renal, 92.5%. Also, the growth is 97.8% in the assay on A498 renal and -57.7% (active) in the assay on CCRF-CEM leukemia.

`C=CCSc1n[nH]c(-c2cccs2)n1`: the growth in the assay with SK-MEL-2 melanoma was 3.39% (active); with EKVX NSCLC, 108%; with SN12C renal, 97.2%; in the assay with TK-10 renal, 121%; with ACHN renal it was 105%; in the assay on A498 renal, 101%. The growth in the assay with CCRF-CEM leukemia is 94.6%; in the assay on MOLT-4 leukemia, 99.5%.

For the compound `O=C1C(Cl)=C(Nc2ccccn2)C(=O)c2ccccc21`, the growth with SK-MEL-2 melanoma was 88.2%; with EKVX NSCLC, 98.1%; in the assay with SN12C renal, 5.54% (active); with UO-31 renal, 12.6%; in the assay with ACHN renal, 17%; in the assay with CAKI-1 renal, 53.1%. Further, the growth in the assay on A498 renal is 100%; in the assay on CCRF-CEM leukemia, 56.4%; in the assay on MOLT-4 leukemia, 62.8%.

Regarding `NC(=N\N=C/c1ccc(O)cc1)/C(N)=N\N=C/c1ccc(O)cc1`, the growth in the assay on SK-MEL-2 melanoma was 59%; with EKVX NSCLC it was 65.5%; with SN12C renal, 74.2%; in the assay on UO-31 renal it was 28.5%; with TK-10 renal it was 83.4%; with CCRF-CEM leukemia it was 10.8%. Further, in the assay on MOLT-4 leukemia, the growth is -8.61% (active).

Turning to `CC(C)(C)OC(=O)NCCc1ccc(N=C=S)cc1`, the growth is 53.8% with SK-MEL-2 melanoma; 89.7% in the assay with EKVX NSCLC; 90.6% in the assay with SN12C renal; 62.7% with UO-31 renal; 80.3% in the assay with ACHN renal; 70.2% in the assay on A498 renal. Also, the figures for the growth in the assay on CCRF-CEM leukemia and in the assay on MOLT-4 leukemia were 30.2% and 69%, respectively.

Turning to `CC(=O)OC[C@]12CC[C@H]3[C@@H](C[C@H]4O[C@]45CC=CC(=O)[C@]35C)[C@]1(O)CC[C@@]2(O)[C@@](C)(O)C1CC(C)=C(C)C(=O)O1` (stereo not given in full), the growth with SK-MEL-2 melanoma was -22.6% (active); with EKVX NSCLC, -14.1% (active); in the assay with SN12C renal, -39.2% (active); with TK-10 renal, -55% (active); with ACHN renal, -64.1% (active); in the assay with CAKI-1 renal it was -63.7% (active). The growth in the assay with A498 renal was -76.2% (active); in the assay with CCRF-CEM leukemia, -8.89% (active); with MOLT-4 leukemia, 7.75% (active).

In the case of `O=C1CCCCC1(c1ccccc1)c1ccccc1`, the growth is 100% in the assay on SK-MEL-2 melanoma; 91.2% in the assay on EKVX NSCLC; 104% in the assay on SN12C renal; 98.8% with UO-31 renal; 101% in the assay with ACHN renal; 82.4% with CAKI-1 renal. For the same compound, the values for the growth with CCRF-CEM leukemia and in the assay on MOLT-4 leukemia were 101% and 105%, respectively.

As for `CC(C)(C)N1CCC1C(N)=O` (stereo not given), the growth in the assay with SK-MEL-2 melanoma is 159%; with EKVX NSCLC, 92.2%; in the assay on SN12C renal, 104%; in the assay with UO-31 renal, 131%; in the assay with TK-10 renal, 91.8%; with CAKI-1 renal it was 83%. Further, the growth is 93% with CCRF-CEM leukemia and 120% with MOLT-4 leukemia.

On to `COc1ccc2c(c1)C(c1cc(OC)c3c(c1)OCO3)C1=C(COC1=O)N2` (stereo not given), for which the growth is 33.2% in the assay on SK-MEL-2 melanoma; 41.1% with EKVX NSCLC; 28% in the assay with SN12C renal; 62% in the assay with UO-31 renal; 60.8% in the assay with TK-10 renal; 30% in the assay with A498 renal. Further, the growth was 7.1% (active) in the assay on CCRF-CEM leukemia and 16.5% in the assay on MOLT-4 leukemia.
